From ChEMBL document CHEMBL3988442, “University of Dundee, Small-Polar-MMV Screening Library” (2021) come the findings set out here.

Molecules are shown by their SMILES. For some of these results: Measured potencies and affinities stand elsewhere.

Common to all, as to design: scale not given: direction of the effect not stated beside the values
The target in test [1] is Protein translocase subunit SecA (Escherichia coli (strain K12)) (UniProt P10408). The experiment in a line: Assay to Identify E. coli SecA ATPase Inhibitors. Format: functional. As to conditions: 30 µM.
The target in test [2] is T1, Ubiquitin-activating enzyme e1, putative (Leishmania donovani (strain BPK282A1)) (UniProt E9BSI1).
T1 sequence (whole entry): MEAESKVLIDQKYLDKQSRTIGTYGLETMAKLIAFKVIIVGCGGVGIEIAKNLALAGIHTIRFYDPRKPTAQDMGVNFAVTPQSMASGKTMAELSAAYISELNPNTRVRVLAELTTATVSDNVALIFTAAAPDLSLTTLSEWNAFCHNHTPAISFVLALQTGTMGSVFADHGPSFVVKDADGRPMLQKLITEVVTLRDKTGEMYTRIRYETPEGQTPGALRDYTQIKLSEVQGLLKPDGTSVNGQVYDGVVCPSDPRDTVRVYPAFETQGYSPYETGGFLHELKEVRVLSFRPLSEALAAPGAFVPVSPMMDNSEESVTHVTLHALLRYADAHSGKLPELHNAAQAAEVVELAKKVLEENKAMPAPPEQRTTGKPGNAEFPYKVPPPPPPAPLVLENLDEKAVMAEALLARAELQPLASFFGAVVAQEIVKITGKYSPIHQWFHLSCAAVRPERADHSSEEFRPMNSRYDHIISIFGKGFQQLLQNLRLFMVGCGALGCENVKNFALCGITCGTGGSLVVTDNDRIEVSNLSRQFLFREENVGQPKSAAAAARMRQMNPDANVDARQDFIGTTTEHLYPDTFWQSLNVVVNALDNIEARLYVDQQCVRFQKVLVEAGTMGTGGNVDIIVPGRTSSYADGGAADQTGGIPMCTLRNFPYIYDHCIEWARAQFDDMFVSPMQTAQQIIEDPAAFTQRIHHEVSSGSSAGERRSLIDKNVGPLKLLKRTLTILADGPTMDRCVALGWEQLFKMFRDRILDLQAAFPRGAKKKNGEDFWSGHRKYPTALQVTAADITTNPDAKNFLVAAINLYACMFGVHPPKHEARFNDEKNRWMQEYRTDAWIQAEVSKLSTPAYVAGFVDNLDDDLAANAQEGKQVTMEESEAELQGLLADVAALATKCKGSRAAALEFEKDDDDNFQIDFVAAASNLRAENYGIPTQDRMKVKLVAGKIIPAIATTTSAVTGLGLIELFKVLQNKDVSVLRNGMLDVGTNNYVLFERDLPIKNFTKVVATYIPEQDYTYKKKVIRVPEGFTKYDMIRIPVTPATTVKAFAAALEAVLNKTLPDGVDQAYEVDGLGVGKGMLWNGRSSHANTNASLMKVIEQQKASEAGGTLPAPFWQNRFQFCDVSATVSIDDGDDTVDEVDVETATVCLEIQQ
The experiment in a line: Leishmania donovani Ubiquitin Activating Enzyme (LdE1). The test is classed as functional. As to conditions: 30 µM.

Test [3] concerns the target AMP-activated protein kinase, AMPK (Homo sapiens) (UniProt P54646+O43741+P54619+Q9UGJ0+Q9Y478+Q13131+Q9UGI9). Briefly: AMP-dependent Kinase enzyme assay. An in vitro enzyme assay that detects ADP turnover that is directly proportional to AMPK activity. This uses naive AMPK that is activated during the assay with MK-8722. The test is classed as functional. To be noted: 30 µM.

The target of test [4] is Sialic acid-binding Ig-like lectin 9 (Homo sapiens) (UniProt Q9Y336). Briefly: Hs-Siglec9 ALPHAscreen SOP 20170721. To be noted: 10 µM.
The test system of a further test is Trypanosoma cruzi. The experiment in a line: Trypanosoma cruzi phosphomannomutase and mannose-1-phosphate guanylyltransferase assay. Format: functional. To be noted: 10 µM.
Test [5] concerns the target T2, Arginase-2, mitochondrial (Homo sapiens) (UniProt P78540).
T2 sequence (whole entry): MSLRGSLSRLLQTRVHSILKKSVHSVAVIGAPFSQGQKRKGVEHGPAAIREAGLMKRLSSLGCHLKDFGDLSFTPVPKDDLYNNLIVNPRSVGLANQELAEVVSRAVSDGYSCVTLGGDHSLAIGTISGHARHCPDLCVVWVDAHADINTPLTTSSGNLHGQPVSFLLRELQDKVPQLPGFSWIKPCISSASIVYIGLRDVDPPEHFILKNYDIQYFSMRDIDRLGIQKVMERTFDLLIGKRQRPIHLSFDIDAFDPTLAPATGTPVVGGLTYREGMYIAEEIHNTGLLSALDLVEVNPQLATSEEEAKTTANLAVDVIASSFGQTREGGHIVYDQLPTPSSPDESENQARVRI
The experiment in a line: in vitro enzyme assay to detect the production of urea directly proportional to the activity of Arginase II. Further: in the data most compounds retested in dose-response had high values. The test is classed as functional. To be noted: 33.3 µM.

Test [6] deals with T3, Proteasome subunit beta (Trypanosoma cruzi) (UniProt O96673).
T3 sequence (whole entry): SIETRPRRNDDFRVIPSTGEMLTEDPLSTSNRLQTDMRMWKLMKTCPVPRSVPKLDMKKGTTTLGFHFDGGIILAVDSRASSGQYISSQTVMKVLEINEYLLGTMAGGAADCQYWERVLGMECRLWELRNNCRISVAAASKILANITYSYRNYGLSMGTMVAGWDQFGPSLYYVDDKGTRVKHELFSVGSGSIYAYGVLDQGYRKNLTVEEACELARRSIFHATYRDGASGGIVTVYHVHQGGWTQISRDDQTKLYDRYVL
Briefly: Trypanosoma cruzi proteasome chymotrypsin-like activity (TcProtChymo) assay. Further: in the data most compounds retested in dose-response had high values. Format: functional. To be noted: 9.37 µM.

The species entered for the next test is Homo sapiens. Briefly: To identify inhibition of the IFN signalling (Jak-Stat) pathway via expression of an eGFP reporter gene under the control of an IFN-stimulated response element (ISRE) containing MxA promoter. To be noted: 30 µM. The test is classed as functional.
Test [7] concerns the target T4, Tyrosyl-tRNA synthetase, putative (Trypanosoma cruzi (strain CL Brener)) (UniProt Q4DSP6).
T4 sequence (whole entry): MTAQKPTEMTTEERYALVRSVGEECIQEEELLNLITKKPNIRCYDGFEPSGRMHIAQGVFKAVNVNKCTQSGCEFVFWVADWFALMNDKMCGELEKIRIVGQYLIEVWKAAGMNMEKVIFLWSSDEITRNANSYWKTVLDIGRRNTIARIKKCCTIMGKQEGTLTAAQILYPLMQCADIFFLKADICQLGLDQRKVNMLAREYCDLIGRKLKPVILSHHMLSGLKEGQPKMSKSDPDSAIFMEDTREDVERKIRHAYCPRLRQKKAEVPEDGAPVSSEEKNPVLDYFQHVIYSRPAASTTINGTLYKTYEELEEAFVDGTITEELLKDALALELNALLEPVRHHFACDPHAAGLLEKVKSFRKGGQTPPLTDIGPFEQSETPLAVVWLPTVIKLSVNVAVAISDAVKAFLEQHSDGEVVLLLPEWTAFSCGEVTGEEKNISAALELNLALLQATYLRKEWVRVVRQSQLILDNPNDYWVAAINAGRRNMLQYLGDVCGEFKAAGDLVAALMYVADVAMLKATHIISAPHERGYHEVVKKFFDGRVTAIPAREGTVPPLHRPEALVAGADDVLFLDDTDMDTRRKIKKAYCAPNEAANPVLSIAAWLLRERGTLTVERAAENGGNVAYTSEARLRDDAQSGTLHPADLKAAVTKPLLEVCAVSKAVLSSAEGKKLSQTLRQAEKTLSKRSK
The experiment in a line: Trypanosoma cruzi tyrosyl tRNA synthetase (TcYRS) _High Tyrosine SOP. Further: in the data most compounds retested in dose-response had high values. The test is classed as functional. As to conditions: 30 µM.

The target in test [8] is T4, Tyrosyl-tRNA synthetase, putative (Trypanosoma cruzi (strain CL Brener)). The experiment in a line: Trypanosoma cruzi tyrosyl tRNA synthetase (TcYRS) SOP. The test is classed as functional. To be noted: 30 µM.
The target in test [9] is Chromo domain-containing protein 1 (Saccharomyces cerevisiae (strain ATCC 204508 / S288c) (Baker's yeast)) (UniProt P32657). Briefly: ScCHD-1 Enzyme Inhibition Assay. Further: in the data most compounds retested in dose-response had high values. As to conditions: 30 µM. The test is classed as functional.
Chain of Chromo domain-containing protein 1 (Saccharomyces cerevisiae (strain ATCC 204508 / S288c) (Baker's yeast)) (P32657 whole entry, the tested form may be a part): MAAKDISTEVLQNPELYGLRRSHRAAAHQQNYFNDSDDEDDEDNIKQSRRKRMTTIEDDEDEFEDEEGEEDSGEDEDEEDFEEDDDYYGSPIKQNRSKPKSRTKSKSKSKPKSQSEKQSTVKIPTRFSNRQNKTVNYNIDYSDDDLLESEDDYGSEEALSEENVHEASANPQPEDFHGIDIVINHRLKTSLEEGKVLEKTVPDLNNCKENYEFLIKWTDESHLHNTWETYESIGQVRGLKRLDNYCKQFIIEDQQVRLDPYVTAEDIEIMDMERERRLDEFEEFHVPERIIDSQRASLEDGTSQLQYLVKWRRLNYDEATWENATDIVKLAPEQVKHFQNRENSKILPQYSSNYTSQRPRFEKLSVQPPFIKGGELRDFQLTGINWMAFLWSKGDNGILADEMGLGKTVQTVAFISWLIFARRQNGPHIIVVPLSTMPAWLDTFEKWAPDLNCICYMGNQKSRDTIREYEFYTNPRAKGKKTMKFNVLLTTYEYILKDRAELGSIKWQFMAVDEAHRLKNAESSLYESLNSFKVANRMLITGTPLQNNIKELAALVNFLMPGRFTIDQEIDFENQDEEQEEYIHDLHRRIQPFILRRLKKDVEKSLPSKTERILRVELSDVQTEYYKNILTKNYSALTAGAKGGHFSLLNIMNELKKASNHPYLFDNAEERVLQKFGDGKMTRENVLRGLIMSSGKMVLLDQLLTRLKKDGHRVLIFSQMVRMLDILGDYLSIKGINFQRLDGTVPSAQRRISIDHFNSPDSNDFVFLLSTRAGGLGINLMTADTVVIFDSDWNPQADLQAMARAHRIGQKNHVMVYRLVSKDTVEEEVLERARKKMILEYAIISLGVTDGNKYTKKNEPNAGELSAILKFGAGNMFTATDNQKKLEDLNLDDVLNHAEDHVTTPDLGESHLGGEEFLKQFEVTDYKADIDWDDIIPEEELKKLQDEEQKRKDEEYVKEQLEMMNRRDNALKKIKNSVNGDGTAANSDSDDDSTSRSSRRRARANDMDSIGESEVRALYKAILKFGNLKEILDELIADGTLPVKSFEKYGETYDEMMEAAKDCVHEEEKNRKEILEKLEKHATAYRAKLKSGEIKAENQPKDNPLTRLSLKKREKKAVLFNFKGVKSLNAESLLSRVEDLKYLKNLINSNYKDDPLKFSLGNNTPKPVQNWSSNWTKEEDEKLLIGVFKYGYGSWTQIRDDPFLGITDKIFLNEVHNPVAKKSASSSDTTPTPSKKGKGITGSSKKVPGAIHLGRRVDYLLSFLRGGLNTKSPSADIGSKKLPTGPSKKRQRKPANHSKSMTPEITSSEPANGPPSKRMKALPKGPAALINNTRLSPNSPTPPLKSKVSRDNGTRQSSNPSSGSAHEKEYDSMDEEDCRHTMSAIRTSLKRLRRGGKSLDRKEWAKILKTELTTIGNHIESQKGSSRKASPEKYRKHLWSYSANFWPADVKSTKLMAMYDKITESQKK

Chain of Sialic acid-binding Ig-like lectin 9 (Homo sapiens) (Q9Y336 whole entry): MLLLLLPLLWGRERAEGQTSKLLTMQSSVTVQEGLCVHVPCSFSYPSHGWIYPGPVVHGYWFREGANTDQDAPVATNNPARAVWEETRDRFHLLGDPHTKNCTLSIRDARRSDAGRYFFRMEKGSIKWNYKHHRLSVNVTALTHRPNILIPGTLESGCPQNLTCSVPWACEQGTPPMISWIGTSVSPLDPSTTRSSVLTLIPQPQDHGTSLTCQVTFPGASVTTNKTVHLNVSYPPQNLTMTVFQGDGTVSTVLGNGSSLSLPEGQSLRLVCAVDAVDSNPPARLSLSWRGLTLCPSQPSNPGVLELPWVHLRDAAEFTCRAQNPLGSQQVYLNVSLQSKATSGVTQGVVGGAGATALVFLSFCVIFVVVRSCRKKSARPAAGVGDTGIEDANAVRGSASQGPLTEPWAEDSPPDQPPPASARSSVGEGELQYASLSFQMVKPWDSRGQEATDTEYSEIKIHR
Chain of Protein translocase subunit SecA (Escherichia coli (strain K12)) (P10408 whole entry): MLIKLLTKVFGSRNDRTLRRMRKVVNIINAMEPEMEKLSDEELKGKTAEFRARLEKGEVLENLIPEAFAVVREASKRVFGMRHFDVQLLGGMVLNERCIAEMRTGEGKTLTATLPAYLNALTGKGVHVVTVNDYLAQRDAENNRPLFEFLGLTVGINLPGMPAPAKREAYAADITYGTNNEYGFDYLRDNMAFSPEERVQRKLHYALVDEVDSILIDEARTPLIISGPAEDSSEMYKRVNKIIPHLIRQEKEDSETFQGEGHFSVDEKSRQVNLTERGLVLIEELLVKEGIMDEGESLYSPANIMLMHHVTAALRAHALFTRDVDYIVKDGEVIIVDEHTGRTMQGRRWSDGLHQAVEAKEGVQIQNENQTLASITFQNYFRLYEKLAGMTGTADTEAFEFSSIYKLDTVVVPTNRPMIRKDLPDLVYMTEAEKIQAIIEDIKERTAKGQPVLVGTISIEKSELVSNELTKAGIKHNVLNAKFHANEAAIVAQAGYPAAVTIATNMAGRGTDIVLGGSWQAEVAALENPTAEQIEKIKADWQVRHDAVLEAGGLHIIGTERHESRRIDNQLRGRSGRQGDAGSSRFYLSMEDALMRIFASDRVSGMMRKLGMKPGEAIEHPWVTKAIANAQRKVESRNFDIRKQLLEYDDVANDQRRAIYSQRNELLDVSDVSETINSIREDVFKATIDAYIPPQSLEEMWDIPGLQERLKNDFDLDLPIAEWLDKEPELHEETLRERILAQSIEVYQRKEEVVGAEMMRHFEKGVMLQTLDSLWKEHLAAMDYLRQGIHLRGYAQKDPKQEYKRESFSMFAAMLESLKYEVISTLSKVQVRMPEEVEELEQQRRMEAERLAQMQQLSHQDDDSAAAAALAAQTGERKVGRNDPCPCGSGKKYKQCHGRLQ

As for `CCOc1cccc(C(C)NCc2ccc(OC)c(OC)c2OC)c1` (stereo unspecified), the Percent Effect was -3% in [1]; 16% in [2]; -4.66% in test [3]; 15.5% in [4]; 8.08% in the test with Trypanosoma cruzi; 4.69% in [5]. In addition, the Percent Effect in [6] was 11.2%; in the test filed under Homo sapiens, 43.6%; in [7], 7.1%; in test [8], 21%; in test [9], -6.92%.
Take `Cc1nc(CN2CCCC(N(C)CCc3ccncc3)C2)no1` (stereo unspecified): the Percent Effect in [1] is 0.743%; in test [2], 18.9%; in test [3], -12.8%; in test [4], -5.86%; with Trypanosoma cruzi it was -2.51%; in test [5], 6.84%. The Percent Effect in [6] was determined as 10.4%; in the test filed under Homo sapiens, 24.3%; in test [7] it was 0%; in test [8] it was 13.4%; in test [9], 0.929%.
For `COCCOc1ccc(NC(=O)C2CC(=O)N(C)C2)cn1` (stereo unspecified), the Percent Effect in test [1] was 0.0993%; in test [2], 12.7%; in [3], -16.4%; in [4], -3.76%; in the test with Trypanosoma cruzi, -5.95%; in test [5], 6.46%. In addition, the Percent Effect is 1.06% in [6]; 23.3% in the test listed under Homo sapiens; 1.48% in test [7]; 11.4% in test [8]; -5.38% in test [9].
Take `CCn1c(CN2CCCN(C(=O)OC)CC2)nc2c(F)cccc21`: the Percent Effect was -2.85% in test [1]; 15.8% in test [2]; -5.17% in test [3]; 7.02% in test [4]; -3.95% with Trypanosoma cruzi; 8.81% in test [5]. Besides, the Percent Effect in test [6] is 9.69%; in the test filed under Homo sapiens, -5.04%; in test [7], 6.37%; in [8], 12.2%; in test [9] it was -4.43%.
Consider `Cc1cc(CN2CCN(C(=O)C(C)C)[C@@H]3CS(=O)(=O)C[C@@H]32)ccc1F`, for which the Percent Effect was -4.05% in [1]; 6.94% in test [2]; -6.22% in [3]; -3.08% in test [4]; -0.486% with Trypanosoma cruzi; 5.3% in test [5]. The Percent Effect in test [6] is 14.7%; in the test listed under Homo sapiens it was -3.72%; in test [7], 7.37%; in test [8], 12.8%; in test [9], -2.86%.
With `Cn1cc(C2CCCN2CCCc2nc(-c3cccs3)no2)cn1` (stereo unspecified), the Percent Effect in [1] was -0.777%; in test [2], -32.4%; in test [3], -4.52%; in test [4], -1.6%; in the test with Trypanosoma cruzi, -3.87%; in test [5], -6.41%. Further, the Percent Effect in [6] was 7.03%; in the test listed under Homo sapiens, 18.4%; in [7], 4.43%; in test [8], -6.17%; in [9] it was 0.396%.
Take `Cn1nc(C2CCCN(C(=O)CO)C2)cc1O` (stereo unspecified): the Percent Effect in test [1] was -4.16%; in test [2], -6.76%; in test [3] it was -113%; in [4], -1.22%; in the test with Trypanosoma cruzi it was -3.75%; in test [5], -0.232%. For the same molecule, the Percent Effect was 1.4% in test [6]; -6.44% in the test filed under Homo sapiens; -6.45% in [7]; -9.09% in test [8]; -2.64% in [9].
Consider `Cc1nnc(CN2CCN(CC(O)c3cccc(F)c3)CC2)n1C` (stereo unspecified), for which the Percent Effect in [1] was -3.94%; in [2], 15.6%; in [3] it was -3.28%; in test [4], 3.58%; with Trypanosoma cruzi, 2.64%; in [5], 0.632%. The Percent Effect is 8.33% in test [6]; 14% in the test filed under Homo sapiens; 3.81% in [7]; 11.8% in test [8]; -20.7% in [9].
For `Cc1nn(C)cc1C(=O)N1C[C@H]2CC[C@@H]1CN(S(=O)(=O)N(C)C)C2`, the Percent Effect in test [1] was -0.765%; in [2], 5.33%; in test [3], -1.08%; in test [4], 4.66%; with Trypanosoma cruzi it was -8.08%; in test [5], 2.6%. The Percent Effect in test [6] is 20.2%; in the test listed under Homo sapiens, 13.3%; in test [7], 0.546%; in test [8], 1.24%; in test [9], -6.02%.
Take `O=C(C1CCCC1)N1CCN(Cc2nc(-c3ccco3)no2)CC1`: the Percent Effect in test [1] was -5.54%; in [2], 13.5%; in test [3], -5.37%; in test [4] it was 16%; in the test with Trypanosoma cruzi it was 3.99%; in [5] it was -1.29%. Besides, the Percent Effect was 3.23% in [6]; 19.1% in the test listed under Homo sapiens; 4.95% in test [7]; 15.8% in test [8]; -4.84% in test [9].
Consider `Cc1nc(N2CCOCC2)nc2c1CCN(Cc1cccnc1)CC2`, for which the Percent Effect in test [1] was -2.77%; in test [2], 0%; in test [3], 0.954%; in [4], 7.94%; in the test on Trypanosoma cruzi, -3.28%; in [5] it was -56.8%. In addition, the Percent Effect was 3.08% in [6]; -25.6% in the test filed under Homo sapiens; 7.29% in test [7]; -2.5% in test [8]; -17.8% in test [9].
